Laboratory results taken from PubChem BioAssay.
The source made the active and inactive calls.

Experiments:
[1] = test system: Plasmodium falciparum Sir2 (PF13_0152, Sir2A); test: Plasmodium falciparum Sir2A binding compounds – biochemical, small-molecule microarray, 635 nm fluorescence, primary screen (AID 1098); conditions: fluorescence 635 nm, higher = more signal;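 note: score merges spot fluorescence intensity with its signal-to-noise ratio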
[2] = probe aDKK1 binding to arrayed compounds – biochemical, biotinylated probe, 635/667 nm fluorescence, primary screen (AID 1099); conditions: small-molecule microarray, higher = more signal;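 note: score merges 667nm spot fluorescence with signal to noise across triplicate slides; reference of the scale not given here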
[3] = probe aCHRDL2 binding to arrayed compounds – biochemical, biotinylated probe, 635/667 nm fluorescence, primary screen (AID 1100); conditions: small-molecule microarray, higher = more signal
[4] = change in splice reporter luminescence, either direction, cell-based, HEK293, spliceosome inhibition project, primary screen (AID 1101); conditions: HEK293 splicing luciferase reporter, 24 h, higher = more signal, called active from +8 up or from −8 down;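 note: HEK293 cells carrying a splicing-competent luciferase reporter gene; test concentration not given here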
[5] = target: Fibroblast growth factor 10 (Homo sapiens) (UniProt O15520); test: compounds binding fibroblast growth factor 10 – biochemical, small-molecule microarray, 635 nm fluorescence, primary screen (AID 1102); conditions: FGF10 binding, fluorescence 635 nm, higher = more signal
Sequence of Fibroblast growth factor 10 (Homo sapiens) (O15520 whole entry, looked up): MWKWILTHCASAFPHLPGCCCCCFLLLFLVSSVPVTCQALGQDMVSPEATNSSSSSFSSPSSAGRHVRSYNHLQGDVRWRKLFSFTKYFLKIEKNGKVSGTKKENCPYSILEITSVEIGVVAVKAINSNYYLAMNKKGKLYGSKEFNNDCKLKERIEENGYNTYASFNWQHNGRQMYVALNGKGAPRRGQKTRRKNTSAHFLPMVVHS

[6] = test system: glycogen synthase kinase-3 (GSK3A per assay name; protocol says GSK3B); test: compounds binding glycogen synthase kinase-3 – biochemical, small-molecule microarray, 635 nm fluorescence, GSK3A, primary screen (AID 1103); conditions: fluorescence 635 nm, higher = more signal; note: the record names both GSK3A and GSK3B
[7] = target: Epidermal growth factor receptor (Homo sapiens) (UniProt P00533); test: compounds binding epidermal growth factor receptor – biochemical, small-molecule microarray, 635 nm fluorescence, primary screen (AID 1104); conditions: EGFR binding, higher = more signal;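 note: score merges 667 nm emission intensity with spot signal to noise over triplicate slides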
Sequence of Epidermal growth factor receptor (Homo sapiens) (P00533 whole entry, looked up): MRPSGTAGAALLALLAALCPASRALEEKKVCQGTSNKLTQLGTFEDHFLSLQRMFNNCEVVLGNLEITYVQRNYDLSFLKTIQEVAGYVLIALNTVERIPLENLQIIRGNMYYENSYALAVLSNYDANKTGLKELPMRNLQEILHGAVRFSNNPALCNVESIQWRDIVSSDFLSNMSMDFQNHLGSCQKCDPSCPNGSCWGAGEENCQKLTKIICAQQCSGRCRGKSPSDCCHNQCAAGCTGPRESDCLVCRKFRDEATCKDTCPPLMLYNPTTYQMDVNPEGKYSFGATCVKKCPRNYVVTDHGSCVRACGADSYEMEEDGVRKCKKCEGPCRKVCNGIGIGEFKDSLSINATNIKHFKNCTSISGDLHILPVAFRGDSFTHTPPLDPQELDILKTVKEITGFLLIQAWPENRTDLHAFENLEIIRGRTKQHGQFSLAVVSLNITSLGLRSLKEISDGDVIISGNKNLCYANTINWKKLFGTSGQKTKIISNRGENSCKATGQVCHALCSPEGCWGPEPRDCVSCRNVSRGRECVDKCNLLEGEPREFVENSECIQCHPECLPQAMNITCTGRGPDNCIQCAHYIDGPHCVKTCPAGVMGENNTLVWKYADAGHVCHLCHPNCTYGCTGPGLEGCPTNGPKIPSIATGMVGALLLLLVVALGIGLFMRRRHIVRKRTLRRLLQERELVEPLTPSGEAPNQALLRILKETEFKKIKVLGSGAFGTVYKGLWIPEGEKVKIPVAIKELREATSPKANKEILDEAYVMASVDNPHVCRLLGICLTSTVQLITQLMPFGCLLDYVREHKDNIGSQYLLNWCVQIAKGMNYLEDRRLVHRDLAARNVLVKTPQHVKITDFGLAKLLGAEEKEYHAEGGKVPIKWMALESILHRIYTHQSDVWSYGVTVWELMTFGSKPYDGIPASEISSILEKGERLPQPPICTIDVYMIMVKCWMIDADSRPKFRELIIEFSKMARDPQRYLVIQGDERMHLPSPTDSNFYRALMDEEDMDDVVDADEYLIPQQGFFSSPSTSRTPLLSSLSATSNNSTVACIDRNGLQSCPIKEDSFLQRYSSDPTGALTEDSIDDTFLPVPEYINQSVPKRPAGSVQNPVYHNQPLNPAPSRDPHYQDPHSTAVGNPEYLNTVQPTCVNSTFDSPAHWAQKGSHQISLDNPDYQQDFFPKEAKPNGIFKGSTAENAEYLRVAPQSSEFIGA

[8] = target: Follistatin-related protein 3 (Homo sapiens) (UniProt O95633); test: compounds binding follistatin-related protein 3 – biochemical, small-molecule microarray, 635 nm fluorescence, primary screen (AID 1105); conditions: FSTL3 binding, higher = more signal;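 note: score merges emission near 667 nm and signal to noise per printed spot across three slides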
Sequence of Follistatin-related protein 3 (Homo sapiens) (O95633 whole entry, looked up): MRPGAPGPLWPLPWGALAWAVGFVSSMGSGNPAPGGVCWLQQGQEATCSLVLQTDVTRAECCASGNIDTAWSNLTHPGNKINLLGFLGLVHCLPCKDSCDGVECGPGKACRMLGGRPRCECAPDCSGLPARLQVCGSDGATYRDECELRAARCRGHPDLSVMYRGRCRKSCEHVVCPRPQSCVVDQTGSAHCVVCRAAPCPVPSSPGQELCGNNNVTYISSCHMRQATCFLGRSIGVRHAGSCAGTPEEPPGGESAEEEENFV

[9] = target: Dickkopf-related protein 1 (Homo sapiens) (UniProt O94907); test: small molecules binding DKK1 protein – biochemical, small-molecule microarray, 635 nm fluorescence scan, primary screen (AID 1106); conditions: higher = more signal;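 note: score merges emission near 667 nm with signal to noise over three replicate slides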
Sequence of Dickkopf-related protein 1 (Homo sapiens) (O94907 whole entry, looked up): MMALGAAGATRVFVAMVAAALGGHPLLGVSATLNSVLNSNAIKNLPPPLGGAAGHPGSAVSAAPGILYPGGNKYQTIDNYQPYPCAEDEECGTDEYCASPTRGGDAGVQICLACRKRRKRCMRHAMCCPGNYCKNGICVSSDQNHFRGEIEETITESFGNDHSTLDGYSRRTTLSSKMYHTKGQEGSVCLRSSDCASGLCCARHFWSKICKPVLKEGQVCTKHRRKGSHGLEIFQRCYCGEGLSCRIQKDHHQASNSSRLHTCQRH

[10] = test system: Inhibin beta A chain (activin A); test: small molecules binding activin A – biochemical, small-molecule microarray, 635 nm fluorescence scan, primary screen (AID 1107); conditions: INHBA, higher = more signal;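 note: mouse activin A protein probed at 4.33 µg/mL on printed slides; score merges bound-protein fluorescence near 667 nm with spot signal-to-noise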

Compound	composite z-score [1]	composite z-score [2]	composite z-score [3]	z-score [4]	composite z-score [5]	composite z-score [6]	composite z-score [7]	composite z-score [8]	composite z-score [9]	composite z-score [10]
C=CCC(OC(C)=O)[C@@H]1[C@@H](N(Cc2ccc(-c3cccc(C(F)(F)F)c3)o2)C(=O)c2cccc3ccccc23)c2cc(OCCCO)ccc2N1C(=O)c1ccc2ccccc2c1 (stereo not given in full)	0.542	0.0086	0.256	-0.874 (inactive)	0.119	-1.08	0.142	0.317	0.289	1.2
COCCCN1C(=O)[C@@]2(Cc3ccccc31)c1ccccc1C(=O)N(Cc1ccccc1OC)[C@H]2c1ccc(CO)cc1	-0.909	0.612	0.9	0.307 (inactive)	-0.426	-0.428	-0.352	0.154	0.514	0.157
CN(C)CCCNC(=O)[C@@H]1c2ccccc2C(=O)N(C2Cc3ccccc3C2)[C@H]1c1ccc(CO)cc1	1.78	0.227	0.559	-0.196 (inactive)	-0.514	1.27	-0.741	-0.12	-0.273	0.923
CCCCCN1CC=CC23O[C@@H]4C=CCOC(=O)[C@@H]4[C@H]2C(=O)N(CCCCCO)[C@@H]3C1=O (stereo not given in full)	1.37	-0.181	0.398	-0.522 (inactive)	-0.893	-1.15	-0.728	-0.52	-0.63	0.676
C=CCNC(=O)[C@@H]1[C@H]2C(=O)O[C@H](c3ccccc3)[C@H](c3ccccc3)N2[C@H](c2ccccc2OCCO)[C@@]12C(=O)N(C(=O)OCCOC)c1ccc(C#CCCO)cc12	1.05	-0.274	0.272	-0.821 (inactive)	1.35	1.23	0.266	0.904	0.312	0.241
COc1ccccc1CN1C(=O)c2ccccc2[C@](Cc2ccccc2I)(C(=O)NCCCN(C)C)[C@@H]1c1ccc(CO)cc1	1.2	-0.556	-0.376	-1.79 (inactive)	-0.0448	1.22	0.221	0.158	0.0393	0.545
C=C(COC)/C(=C/C[C@@H](OC(C)=O)c1ccccc1OCCO)c1cc(C(=O)OC)ccc1OC	1.01	-0.0445	0.012	0.846 (inactive)	1.23	-0.208	-0.676	-0.0333	-0.343	0.416
[N-]=[N+]=NCc1ccccc1C[C@]1(C(=O)NCc2ccccc2)N=C(c2ccc(OCCCO)cc2)O[C@H]1c1ccccc1CN=[N+]=[N-]	1.03	1.22	0.889	-1.33 (inactive)	-0.0516	0.412	-0.253	0.0358	-0.726	0.794
C=CCC(OC(C)=O)[C@@H]1[C@@H](N(Cc2cc3ccccc3o2)C(=O)Cc2ccc(OC)cc2)c2cc(OCCCO)ccc2N1C(=O)Cc1ccc(OC)cc1 (stereo not given in full)	-0.193	-0.0082	0.246	-0.782 (inactive)	0.233	-0.238	0.157	-0.0138	0.214	1.3
COC(=O)[C@@]1(Cc2ccccc2)[C@@H]2[C@@H](CC(=O)[C@H]2CC(=O)C(=O)N(C)C)CN1C(=O)c1ccccc1	1.05	0.0889	0.929	-0.155 (inactive)	0.225	-0.901	-0.185	-0.0272	-0.782	0.988
N#Cc1ccc(C(O)C2C=CC3C(=O)N(c4ccccc4)C(=O)C3N2Nc2ccc([N+](=O)[O-])cc2)cc1 (stereo not given)	1.37	0.904	1.16	0.448 (inactive)	0.395	1.09	-0.175	0.516	-0.274	0.958
CCOC(=O)C[C@H]1[C@H](OC(=O)Cc2ccc3c(c2)OCO3)[C@@H](NC(=O)c2ccccc2)c2cc(OCCCO)ccc2N1C(=O)Cc1ccc(OC)cc1	-0.1	-0.386	-0.167	-2.62 (inactive)	0.236	0.227	0.237	0.339	0.0486	-0.296
CCOC(=O)C1=CC[C@@H](c2ccccc2)N(S(=O)(=O)C[Si](C)(C)C)[C@H]1c1ccccc1	1.09	0.319	-0.0475	-1.02 (inactive)	0.78	0.651	0.461	1.37	0.405	0.193
Cc1ccc(S[C@]2(C(=O)NCCCN(C)C)CC(=O)N(Cc3ccccc3Cl)[C@@H]2c2ccc(CO)cc2I)cc1	-0.393	0.844	0.864	-1.53 (inactive)	-1.29	-1.19	-1.3	-0.551	-1.39	1.4
CC(=O)n1cc(C(O)C2C=CC3C(=O)N(c4ccccc4)C(=O)C3N2Nc2ccccc2F)c2ccccc21 (stereo not given)	1.76	-0.167	0.483	-1.68 (inactive)	-0.191	-0.0798	-0.801	-0.638	-1.18	-0.551
C=C(/C(=C/C[C@@H](OC(C)=O)c1ccccc1OCCO)c1cc(C(=O)OC)ccc1OC)C(C)C	1.08	-0.114	-0.242	0.314 (inactive)	0.419	0.115	-0.209	-0.0844	0.0006	0.772
Cc1ccc(S[C@]2(C(=O)NCC(F)(F)F)CC(=O)N(C3CCCCC3)[C@@H]2c2ccc(CO)cc2)cc1	1.58	0.433	0.83	0.113 (inactive)	0.162	-0.374	-0.235	-0.517	-1.09	-0.0076
C=CC[C@@]1(C(=O)N(C)C)N=C(c2ccc(OCCCO)cc2)O[C@@H]1c1ccccc1	1.72	0.595	0.959	-0.69 (inactive)	1.4	1.01	-0.644	-0.583	-0.217	1.17
CCCCCCCCCCC(O)C1C=CC2C(=O)N(C)C(=O)C2N1N1CCCCC1 (stereo not given)	0.331	-0.267	0.598	1.53 (inactive)	-1.9	-1.41	-2.01	-1.63	-1.29	1.35
COc1cc2c(cc1O)C(c1ccc(CN3CCCC3)cc1)N(Cc1ccc([N+](=O)[O-])o1)CC2 (stereo not given)	1.23	-0.276	-0.0934	0.982 (inactive)	0.116	-0.903	-0.0173	0.0429	-0.299	-0.289
COCCOC(=O)N1C(=O)[C@@]2(c3cc(C#Cc4ccc(OC)cc4)ccc31)[C@H](C(=O)N1CCCCCCC1)[C@H]1C(=O)O[C@H](c3ccccc3)[C@H](c3ccccc3)N1[C@@H]2c1ccccc1OCCO	1.55	2.5	1.57	0.00537 (inactive)	0.766	1.32	1.07	1.56	1.61	1.66
CC(C)CNC(=O)[C@@H]1c2ccccc2C(=O)N(CC23CC4CC(CC(C4)C2)C3)[C@H]1c1ccc(CO)cc1	0.248	0.031	0.446	-1.46 (inactive)	0.124	1.02	0.0591	0.777	-0.0314	0.471
CCCC[C@@H]1C[C@H]1[C@@H](NC(=O)Cc1ccccc1)c1ccc(Cl)cc1	0.906	1.22	1.45	-0.0981 (inactive)	0.592	0.937	0.0572	0.868	-0.946	0.674
CCCCC(=C=CC[C@@H](O)c1cccc(OCCO)c1)C[C@@H](O)COCc1ccccc1	0.377	-0.17	-0.325	-1.21 (inactive)	0.483	0.0702	-1.35	-0.526	-0.274	0.211
C=CCC(OC(C)=O)[C@@H]1[C@@H](N(Cc2cccc3ccccc23)C(=O)c2ccc(C)cc2)c2cc(OCCCO)ccc2N1C(=O)c1ccc2ccccc2n1 (stereo not given in full)	0.206	-0.16	0.322	-1.47 (inactive)	0.0635	0.104	0.386	0.29	0.145	0.863
COCCOC(=O)N1C(=O)[C@@]2(c3cc(C#CC4(O)CCCCCC4)ccc31)[C@H](c1ccc(OCCO)cc1)N1[C@H](c3ccccc3)[C@H](c3ccccc3)OC(=O)[C@H]1[C@@H]2C(=O)N1CCCCCCC1	1.74	1.63	0.965	-1.55 (inactive)	1.35	1.32	0.825	1.51	0.988	1.74
COc1ccc([Si](C)(C)[C@@H]2[C@@H](CC(=O)N(CCO)Cc3ccccc3)O[C@]3(C(=O)N(Cc4ccc(N5CCC5=O)cc4)c4ccccc43)[C@H]2C)cc1	1.41	-0.26	0.618	-1.9 (inactive)	0.0525	-0.808	0.359	0.953	0.919	0.0242
COC(=O)C1=CC(CCCO)=CC(c2ccc(CN3CCCC3)cc2)N(Cc2sc3ccccc3c2Cl)C=C1C(=O)OC (stereo not given)	1.81	0.81	1.05	-0.855 (inactive)	1.37	1.32	0.526	0.708	0.227	0.375
C=C(/C(=C/C[C@H](OC(=O)c1ccncc1)c1ccccc1OCCO)c1cc(C(=O)OC)ccc1OC)C(C)C	0.748	-0.0168	0.253	-0.361 (inactive)	1.54	0.33	-0.105	1.1	0.599	1.25
CCC[C@@H]1C=C(C(=O)OCC)[C@H](c2ccccc2)N1S(=O)(=O)c1ccc(C)cc1	0.58	0.852	1.02	-0.141 (inactive)	0.977	1.32	0.623	1.25	0.117	0.789
